In PubChem BioAssay AID1209 (Sanford-Burnham Center for Chemical Genomics, 2008) one finds inhibition data, which are given here for 64 compounds.

The structures appear in SMILES notation. Where “and” joins values, the source holds several entries; their conditions need not be identical. Identical values can stand only once. Among all 190,000 compounds or so, about 810 (0.43%) were called active. The sample as a whole holds a higher share of actives than the screen did. Unmarked numbers belong to inactive results. No stated cut-off is given here; in the data, active means inhibition above about 50%; inactive means the rest.

In this experiment the target is Mannose-6-phosphate isomerase (Homo sapiens) (UniProt P34949). Kind of experiment: MPI enzyme activity inhibition – biochemical, fluorescence intensity, coupled assay, primary screen (AID 1209).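 Further: plate controls were DMSO vehicle for no effect and wells lacking substrate for full effect.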 The note with it: purified PMI enzyme, at 20 µM, active compounds read high.
Chain of Mannose-6-phosphate isomerase (Homo sapiens) (P34949 whole entry, looked up): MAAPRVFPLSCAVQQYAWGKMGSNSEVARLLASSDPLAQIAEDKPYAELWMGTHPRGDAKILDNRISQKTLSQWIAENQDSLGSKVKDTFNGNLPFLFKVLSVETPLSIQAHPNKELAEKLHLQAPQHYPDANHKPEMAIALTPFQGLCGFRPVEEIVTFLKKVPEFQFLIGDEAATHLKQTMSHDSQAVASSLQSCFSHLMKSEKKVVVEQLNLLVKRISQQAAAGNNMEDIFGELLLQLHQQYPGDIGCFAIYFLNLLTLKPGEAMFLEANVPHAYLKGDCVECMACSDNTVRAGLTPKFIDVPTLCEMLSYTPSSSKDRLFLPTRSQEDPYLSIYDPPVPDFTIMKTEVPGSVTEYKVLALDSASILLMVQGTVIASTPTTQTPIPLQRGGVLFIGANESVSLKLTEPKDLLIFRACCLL
`COc1ccc(/C=C(\C#N)C(=O)OCCNC(=O)c2ccncc2)cc1`: the inhibition is 67.7% (active). For the compound `Cc1ccc(C(=O)OCC(=O)Nc2sc3c(c2C#N)CCCC3)cc1NC(=O)c1ccco1`, the inhibition is 1.3%. Consider `Cc1c(N=C2C(=O)Nc3ccccc32)c(=O)n(-c2ccccc2)n1C`, for which the inhibition is 0.4%. In the case of `Cc1c(Br)c(=O)oc2c(Br)c(O)ccc12`, the inhibition was -26.1%. As for `Clc1ccccc1-c1nnc2sc(-c3ccc4c(c3)OCO4)nn12`, the inhibition was 50.8% (active). With `Nc1ccc2nn(-c3cccc4ccccc34)nc2c1`, the inhibition was 42.9%. With `COc1ccc(C(=O)OCC[N+]2(C)CCCCC2)cc1` the figure was 4.5%. With `COc1ccc(CCN2CC(C#N)=C3c4cc(OC)c(OC)cc4CCN3C2)cc1OC` the figure was 18.8%; with `Nc1ccccc1Oc1c(F)c(F)c(Oc2ccccc2N)c(F)c1F`, 18.8%; with `FC(F)(F)c1cnc(/C=C/Nc2ccccc2Cl)c(Cl)c1`, 12.3%.

Regarding `COC(=O)C1=C(C)NC(C)=C(C(=O)OC)C1c1ccccc1[N+](=O)[O-]`, the inhibition was 83.1% (active). As to `CCN1CCCC1CNS(=O)(=O)c1cccc(C(F)(F)F)c1` (centres undefined), the inhibition was -14.5%. Turning to `COc1ccc(OCC(=O)N/N=C(\C)c2cc3ccccc3o2)cc1`, the inhibition is 4.9%. With `CCOC(=O)C1=C(C)NC(C)=C(C(=O)OC)C1c1cccc([N+](=O)[O-])c1` (centres undefined) the figure was 13.5% and 1.6%. Turning to `Cc1ccc(S(=O)(=O)NC(N)=NCCc2ccc(Cl)cc2)cc1C`, the inhibition was 15.4%. With `NC(=S)Nc1cccc2cnccc12` the figure was 16.4%; with `O=C(Nc1ccccc1N1CCOCC1)c1cc(-c2ccncc2)nc2ccccc12`, 4.3%; with `CCC/C(O)=C1\C(=O)CC(c2ccccc2)CC1=NC(C)C(=O)O` (centres undefined), -5.7%.

As for `O=C(O)CCN=Cc1c(O)c2ccccc2oc1=O`, the inhibition is 7.6%. On to `COc1cnn(C(C)(C)C)c(=O)c1Cl`, for which the inhibition is -0.3%. As for `COc1ccc(S(=O)(=O)Nc2cc(Sc3ncn[nH]3)c(O)c3ccccc23)cc1`, the inhibition was 98.7% (active). For `Cc1ccc(-c2nnc3sc(C4COc5ccccc5O4)nn23)cc1` (centres undefined) the value was 3.9%. Consider `Cn1c(SCC(=O)C(C)(C)C)nnc1-c1ccncc1`, for which the inhibition was 6%. With `O=C(Nc1nc2ccc(S(=O)(=O)N3CCCC3)cc2s1)C1CCCCC1`, the inhibition is 7.3%. For `C/C(=N\NC(=O)CSCc1ccc(Cl)cc1)c1ccc(NC(=O)c2ccccc2)cc1` the value was -2.3%. With `O=C1CC(Sc2ncn[nH]2)C(=O)N1c1ccccc1` (centres undefined), the inhibition is 42.6%. For `COc1cc(C(=O)O/N=C2\C=CC(=O)C(C)=C2)cc(OC)c1OC`, the inhibition was 50.7% (active). Take `CC(C)OC(=O)c1cccc(C(=O)Oc2ccccc2)n1`: the inhibition was -3.1%.

With `COC(=O)c1ccc(Sc2ccc(F)cc2)c(N)c1`, the inhibition is 11.4%.

As for `CCOc1cc(/C=C2/C(=O)N(c3ccccc3)N=C2C)ccc1OC(=O)c1ccco1`, the inhibition was 37.5%. For `CCOc1cc(C2CC(=O)N3CN(C4CCCCC4)CSC3=C2C#N)ccc1O` (centres undefined) the value was 54.5% (active); for `Cc1cc(N=Cc2c(O)ccc3ccccc23)no1`, 43.9%. With `CCCCn1c(-c2sccc2C)n[nH]c1=S` the figure was 8.1%. With `CCOC(=O)NC1(NC(C)C)Oc2ccccc2O1` the figure was 12.2%; with `CCCn1c(SCC(=O)Nc2cc(S(=O)(=O)N3CCOCC3)ccc2OC)n[nH]c1=O`, -2%; with `CC(C)CN(C(=O)CN1CCC(C)CC1)c1c(N)n(CC(C)C)c(=O)[nH]c1=O`, -5.2%. In the case of `CN1CCN(NC(=S)Nc2ccc(OC(F)F)cc2)CC1`, the inhibition is -15.1%. With `CSc1cccc(NC(=S)N2CCC(N(C)C3CCCCC3C)CC2)c1` (centres undefined) the figure was -2.7%; with `CC(C)(C)NC(=O)COc1ccc(CNc2ncn[nH]2)cc1`, 6.1%; with `CCOC(=O)c1c(N)sn(-c2ccccc2C)c1=S`, 61.3% (active). For `Cc1c(N=Nc2ccc(O)cc2)c(=O)n(-c2ccccc2)n1C` the value was 15.5%; for `CCOC(=O)c1sc(NS(=O)(=O)c2ccc(C)cc2)nc1C`, 5.9%.

With `Cc1ccc(C(CC(=O)c2ccco2)SCCO)cc1` (centres undefined), the inhibition was 88.3% (active). Turning to `CCOC(=O)c1c(C)c(C(=O)NCc2ccccc2OC)c(C)n1C`, the inhibition is 11.8%. With `CCn1c(SCC(=O)N/N=C/c2cc(OC)c(O)c(OC)c2)nc2ccccc21` the figure was -0.1%. For the compound `O=C(OCC(CO)OC(CO)n1ccc(=O)[nH]c1=O)c1ccccc1` (centres undefined), the inhibition is 7.7%.

`Cc1nnc(SCC(=O)Nc2ccc3c(c2)OCCO3)n1N`: the inhibition was 11.3%. Regarding `CCn1c(SCC(=O)N2CCN(c3ccc(F)cc3)CC2)nnc1-c1ccncc1`, the inhibition was 8.1%. As for `COCCOC(=O)C1=C(C)NC2(O)c3ccccc3C(=O)C12O` (centres undefined), the inhibition is 70.5% (active). Take `Brc1cccc(-c2n[nH]c(-c3ccccc3)n2)c1`: the inhibition was 18.9%. For `COc1ccc(C(=O)COC(=O)CCN=C2NS(=O)(=O)c3ccccc32)cc1OC` the value was -5.9%.

For `COc1cc(/C=N/NC(=O)c2ccncc2)ccc1OCCN1CCCCC1`, the inhibition is -4.3%.

As to `CCOC(=O)c1c(NC(=O)Nc2ccc(Cl)cc2)sc(C)c1C`, the inhibition is 2.4%. On to `CC(NC(=O)Nc1ccc2c(c1)OCO2)C1CCCO1` (centres undefined), for which the inhibition is 0.5%. With `O=C(CCN1CCN(c2ccccc2)CC1)N/N=C/c1ccccc1O` the figure was -8.5%; with `O=[n+]1c2c(n([O-])c3cc(F)ccc31)CCCC2`, 5.7%. Take `CCCCNC(=O)CC1S/C(=N/N=C/c2ccc(OC)cc2)NC1=O` (centres undefined): the inhibition is -7.8%. On to `OCCN1CCN(C(c2cccs2)c2ccc3cccnc3c2O)CC1` (centres undefined), for which the inhibition was 50.8% (active).

In the case of `CN1C=C/C(=C\c2cc[n+](C)c3ccccc23)c2ccccc21`, the inhibition is 59.2% (active). For `O=S(=O)(Nc1cc(Sc2ncn[nH]2)c(O)c2ccccc12)c1ccccc1` the value was 99.3% (active); for `Cc1ccc2c(c1)/C(=N/N1C(=O)c3ccccc3C1=O)C(=O)N2`, -2.2%; for `O=C(CCN1CCCCC1)c1ccc2c(c1)OCCO2`, 36.1%. For `Cc1ccc(N(C(=O)c2cc3ccccc3oc2=O)C2C=CS(=O)(=O)C2)cc1` (centres undefined) the value was 13.3%; for `Cc1ccc(Nc2nc3ccccc3s2)cc1`, -5.9%.
